The record followed here is PubChem BioAssay (NCATS).

SMILES strings stand for the structures. For some of these results: Measured potencies and affinities stand elsewhere. Activity calls are given as the source filed them. The call rests on the fitted dose curve.

The conditions of one experiment: Ebola virus entry assay, blue channel fluorescence.
As to `CC1(C)S[C@@H]2[C@H](NC(=O)Cc3ccccc3)C(=O)N2[C@H]1C(=O)O` (tested in a mixture with another compound), the molecule was called inactive.

Turning to `C[n+]1ccccc1/C=N/O`, the outcome was inactive.

As to `CN(CCOc1ccc(NS(C)(=O)=O)cc1)CCc1ccc(NS(C)(=O)=O)cc1`, the result was inactive.

As for `CC(=O)CCCCn1c(=O)c2c(ncn2C)n(C)c1=O`, the outcome was inactive.

Consider `Cc1cn([C@H]2C=C[C@@H](CO)O2)c(=O)[nH]c1=O`, for which the molecule was classed as inactive.

Take `CCCCCOC(=O)Nc1nc(=O)n([C@@H]2O[C@H](C)[C@@H](O)[C@H]2O)cc1F`: the result was inactive.

In the case of `COc1ccc(-c2cc(=S)ss2)cc1`, the result was inactive.

As to `CC(C)NCC(O)c1ccc(O)c(O)c1` (stereo unspecified), the molecule was called inactive.

For `CC1(C)O[C@@H]2[C@@H](CO[C@@]3(COS(N)(=O)=O)OC(C)(C)O[C@@H]23)O1`, the molecule was called inactive.

`CN(C)c1nc(N(C)C)nc(N(C)C)n1`: the outcome was inactive.

On to `C[C@H]1O[C@H](O[C@H]2[C@H](O)[C@@H](O)[C@@H](O[C@H]3[C@H](O)[C@@H](O)[C@H](O)O[C@@H]3CO)O[C@@H]2CO)[C@H](O)[C@@H](O)[C@@H]1N[C@H]1C=C(CO)[C@@H](O)[C@H](O)[C@H]1O`, for which the molecule was classed as inactive.

As for `N[C@@H](Cc1cc(I)c(Oc2cc(I)c(O)c(I)c2)c(I)c1)C(=O)O`, the molecule was called inactive.

In the case of `CC(=O)O[C@]1(C(C)=O)CC[C@H]2[C@@H]3C=C(C)C4=CC(=O)CC[C@]4(C)[C@H]3CC[C@@]21C`, the molecule was classed as inactive.

Take `COc1nc(N)nc2c1ncn2[C@@H]1O[C@H](CO)[C@@H](O)[C@@H]1O`: the molecule was classed as inactive.

On to `CCOc1ccc2ccccc2c1C(=O)N[C@@H]1C(=O)N2[C@@H]1SC(C)(C)[C@@H]2C(=O)O`, for which the molecule was called inactive.

For `O=c1n(CCCN2CCN(c3cccc(Cl)c3)CC2)nc2ccccn12`, the molecule was classed as inactive.

Take `CC(=O)N(O)CCCCCNC(=O)CCC(=O)N(O)CCCCCNC(=O)CCC(=O)N(O)CCCCCN`: the outcome was inactive.

On to `CN(C)CCc1c[nH]c2ccc(CS(=O)(=O)N3CCCC3)cc12`, for which the molecule was classed as inactive.

Take `Nc1nc(=S)c2[nH]cnc2[nH]1`: the call was inactive.

As for `NC(=O)NO`, the call was inactive.

`O=C1CC[C@@]2(O)[C@H]3Cc4ccc(O)c5c4[C@@]2(CCN3CC2CC2)[C@H]1O5`: the call was inactive.

In the case of `CC(C)(O)c1ccccc1CC[C@@H](SCC1(CC(=O)O)CC1)c1cccc(/C=C/c2ccc3ccc(Cl)cc3n2)c1`, the molecule was called inactive.

With `COc1c(C)c2c(c(O)c1C/C=C(\C)CCC(=O)O)C(=O)OC2`, the molecule was called inactive.

As to `Cc1ccc(C(=O)c2cc(O)c(O)c([N+](=O)[O-])c2)cc1`, the result was inactive.

On to `NS(=O)(=O)Cc1noc2ccccc12`, for which the result was inactive.

For `COC(c1ccccc1)(c1ccccc1)[C@H](Oc1nc(C)cc(C)n1)C(=O)O`, the molecule was classed as inactive.

On to `Nc1ncn([C@@H]2O[C@H](CO)[C@@H](O)[C@H]2O)c(=O)n1`, for which the call was inactive.

Regarding `COc1cc2c(cc1OC)[C@@H]1CC(=O)[C@@H](CC(C)C)CN1CC2`, the call was inactive.

Regarding `Cc1cc(C)cc(OCC2CNC(=O)O2)c1` (stereo unspecified), the outcome was inactive.

`O=NN(CCCl)C(=O)NCCCl`: the molecule was classed as inactive.

With `CCCN(CCC)S(=O)(=O)c1ccc(C(=O)O)cc1`, the molecule was called inactive.

In the case of `O=NN(CCCl)C(=O)NC1CCCCC1`, the outcome was inactive.

As to `CCN(C)C(=O)Oc1cccc([C@H](C)N(C)C)c1`, the result was inactive.

For `OC(Cn1cncn1)(Cn1cncn1)c1ccc(F)cc1F`, the result was inactive.

For `CNS(=O)(=O)CCc1ccc2[nH]cc(C3CCN(C)CC3)c2c1`, the call was inactive.

Take `C=C(c1ccc(C(=O)O)cc1)c1cc2c(cc1C)C(C)(C)CCC2(C)C`: the molecule was classed as inactive.

`CCCN[C@H]1CCc2nc(N)sc2C1`: the outcome was inactive.

On to `O=C(OC1C[C@H]2CC[C@@H](C1)[N+]21CCCC1)C(O)(c1ccccc1)c1ccccc1` (stereo partly specified), for which the molecule was classed as inactive.

The conditions of another experiment: Ebola virus entry assay, green fluorescence channel.
Take `CC1(C)S[C@@H]2[C@H](NC(=O)Cc3ccccc3)C(=O)N2[C@H]1C(=O)O` (tested in a mixture with another compound): the outcome was inactive.

`C[n+]1ccccc1/C=N/O`: the molecule was called inactive.

Consider `CN(CCOc1ccc(NS(C)(=O)=O)cc1)CCc1ccc(NS(C)(=O)=O)cc1`, for which the result was inactive.

Regarding `CC(=O)CCCCn1c(=O)c2c(ncn2C)n(C)c1=O`, the molecule was called inactive.

In the case of `Cc1cn([C@H]2C=C[C@@H](CO)O2)c(=O)[nH]c1=O`, the molecule was called inactive.

Regarding `CCCCCOC(=O)Nc1nc(=O)n([C@@H]2O[C@H](C)[C@@H](O)[C@H]2O)cc1F`, the result was inactive.

Take `COc1ccc(-c2cc(=S)ss2)cc1`: the molecule was classed as inactive.

Take `CC(C)NCC(O)c1ccc(O)c(O)c1` (stereo unspecified): the outcome was inactive.

Turning to `CC1(C)O[C@@H]2[C@@H](CO[C@@]3(COS(N)(=O)=O)OC(C)(C)O[C@@H]23)O1`, the call was inactive.

For the molecule `CN(C)c1nc(N(C)C)nc(N(C)C)n1`, the call was inactive.

Take `C[C@H]1O[C@H](O[C@H]2[C@H](O)[C@@H](O)[C@@H](O[C@H]3[C@H](O)[C@@H](O)[C@H](O)O[C@@H]3CO)O[C@@H]2CO)[C@H](O)[C@@H](O)[C@@H]1N[C@H]1C=C(CO)[C@@H](O)[C@H](O)[C@H]1O`: the molecule was classed as inactive.

As to `N[C@@H](Cc1cc(I)c(Oc2cc(I)c(O)c(I)c2)c(I)c1)C(=O)O`, the outcome was inactive.

As for `CC(=O)O[C@]1(C(C)=O)CC[C@H]2[C@@H]3C=C(C)C4=CC(=O)CC[C@]4(C)[C@H]3CC[C@@]21C`, the molecule was classed as inactive.

Regarding `COc1nc(N)nc2c1ncn2[C@@H]1O[C@H](CO)[C@@H](O)[C@@H]1O`, the call was inactive.

As to `CCOc1ccc2ccccc2c1C(=O)N[C@@H]1C(=O)N2[C@@H]1SC(C)(C)[C@@H]2C(=O)O`, the outcome was inactive.

For `O=c1n(CCCN2CCN(c3cccc(Cl)c3)CC2)nc2ccccn12`, the outcome was inactive.

As to `CC(=O)N(O)CCCCCNC(=O)CCC(=O)N(O)CCCCCNC(=O)CCC(=O)N(O)CCCCCN`, the result was inactive.

On to `CN(C)CCc1c[nH]c2ccc(CS(=O)(=O)N3CCCC3)cc12`, for which the call was inactive.

On to `Nc1nc(=S)c2[nH]cnc2[nH]1`, for which the call was inactive.

For `NC(=O)NO`, the call was inactive.

`O=C1CC[C@@]2(O)[C@H]3Cc4ccc(O)c5c4[C@@]2(CCN3CC2CC2)[C@H]1O5`: the molecule was called inactive.

For `CC(C)(O)c1ccccc1CC[C@@H](SCC1(CC(=O)O)CC1)c1cccc(/C=C/c2ccc3ccc(Cl)cc3n2)c1`, the call was inactive.

Turning to `COc1c(C)c2c(c(O)c1C/C=C(\C)CCC(=O)O)C(=O)OC2`, the call was inactive.

With `Cc1ccc(C(=O)c2cc(O)c(O)c([N+](=O)[O-])c2)cc1`, the outcome was inactive.

Regarding `NS(=O)(=O)Cc1noc2ccccc12`, the call was inactive.

On to `COC(c1ccccc1)(c1ccccc1)[C@H](Oc1nc(C)cc(C)n1)C(=O)O`, for which the molecule was classed as inactive.

Consider `Nc1ncn([C@@H]2O[C@H](CO)[C@@H](O)[C@H]2O)c(=O)n1`, for which the outcome was inactive.

As for `COc1cc2c(cc1OC)[C@@H]1CC(=O)[C@@H](CC(C)C)CN1CC2`, the molecule was classed as inactive.

Take `Cc1cc(C)cc(OCC2CNC(=O)O2)c1` (stereo unspecified): the molecule was classed as inactive.

Consider `O=NN(CCCl)C(=O)NCCCl`, for which the outcome was inactive.

Turning to `CCCN(CCC)S(=O)(=O)c1ccc(C(=O)O)cc1`, the molecule was classed as inactive.

Take `O=NN(CCCl)C(=O)NC1CCCCC1`: the molecule was classed as inactive.

As to `CCN(C)C(=O)Oc1cccc([C@H](C)N(C)C)c1`, the call was inactive.

With `OC(Cn1cncn1)(Cn1cncn1)c1ccc(F)cc1F`, the molecule was classed as inactive.

For the molecule `CNS(=O)(=O)CCc1ccc2[nH]cc(C3CCN(C)CC3)c2c1`, the molecule was called inactive.

In the case of `C=C(c1ccc(C(=O)O)cc1)c1cc2c(cc1C)C(C)(C)CCC2(C)C`, the molecule was called inactive.

As to `CCCN[C@H]1CCc2nc(N)sc2C1`, the result was inactive.

For the molecule `O=C(OC1C[C@H]2CC[C@@H](C1)[N+]21CCCC1)C(O)(c1ccccc1)c1ccccc1` (stereo partly specified), the call was inactive.
